Vaccinia mCherry – vaccinia inhibition (mCherry reporter); Vaccinia virus mCherry reporter infection, fluorescence; Potency, µM (titrated, usually from 36.5 µM), hits mostly inhibitors; 310,000 tested, 0.63% active; calls by dose curve; tested in A549 cells; also: nearly all actives have a fitted effect of over 35% in size
HCV inhibitor – inhibitors of hepatitis C virus infection; 340,000 tested, 3.4% active; Potency, µM (doses to about 41.8 µM), actives largely listed as inhibitors; Huh7.5.1 HCVcc-Cre infection, luciferase reporter, 44 h; active = well fitted inhibition curve with a large enough effect; inconclusive = small, poorly fitted or top-dose-only effect, or another doubt; inactive = no such curve, though single readings can be large or run the other way
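Luciferase read-out (15 sec integration) after a 15 min room-temperature substrate step quantifies HCVcc-Cre infection. Cells, 1,000 per well, had compound added 4 h post-plating, then virus at ~0.5 moi, and were cultured 44 h.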
VACV Venus inh – vaccinia inhibition (Venus reporter) | Vaccinia virus Venus reporter expression, fluorescence | Potency, µM (titrated, usually from 36.5 µM), most hits filed as inhibitors | 330,000 tested, 0.46% active | AID 720580; calls by dose curve; tested in A549 cells; also: nearly all actives have a fitted effect of over 30% in size
FMDV antiviral – blocks foot and mouth disease virus; FMDV antiviral cell-based qHTS; Potency, µM (series often up to 57.9 µM), hits mostly inhibitors; 410,000 tested, 1.2% active; AID 1159524; calls by dose curve; tested in HEK293T cells; also: read-out not given here; nearly all actives have a fitted effect of over 45% in size
HCMV inh – human cytomegalovirus inhibition | HFF cells, HCMV-luciferase reporter, 72 h; hits give low values | activity change, negative = inhibition, % at 57.5 µM | 410,000 tested, 4.5% active | AID 1259415; in the data active = activity change below about -60%; inconclusive = no clear call, values can overlap the other calls; inactive = above about -39%
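Two compound doses tested in HFFs infected with HCMV-luciferase, MOI 1 PFU/cell, 72 h at 37C. Lysate luminescence read with OneGlo; data normalized against buffer-only and 10uM Salinomycin inhibitor controls.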
A number is an active result; ! = not confirmed by another sample. A selection: hits, their analogues and other compounds. The true share with any hit is near 7.3%.

How did CCn1c2c(c3cc(OCC(C)C)ccc31)CCCC2=O do in these assays?
Vaccinia mCherry: inactive; HCV inhibitor: inconclusive; VACV Venus inh: inactive; HCMV inh: inactive

Results for CC/C(=N\Nc1ccc([N+](=O)[O-])cc1)c1ccccc1 ?
HCV inhibitor: inconclusive; FMDV antiviral: inactive

What do the screens show for `COc1ccc2c(c1)OC1(O)COc3cc(OC)c(OC)cc3C1=C2` (stereo unspecified)?
Vaccinia mCherry: inactive; VACV Venus inh: inactive; FMDV antiviral: inactive

How did CCOC(=O)N1CCC(NC(=O)CS(=O)(=O)Cc2nc(-c3cccc(Cl)c3)oc2C)CC1 do in these assays?
HCV inhibitor: inconclusive; FMDV antiviral: inactive; HCMV inh: -60.4

What do the screens show for `C[C@@H]1COc2cc(NCCO)ccc2S(=O)(=O)N1`?
HCMV inh: inactive

Results for O=C(N/N=C/c1ccc([N+](=O)[O-])o1)c1cc(-c2ccncc2)nc2ccccc12 ?
HCV inhibitor: 10µM; FMDV antiviral: inactive; HCMV inh: -67

Results for CCCOc1c(Cl)cc(/C=N/O)cc1OCC ?
HCV inhibitor: inconclusive; VACV Venus inh: inactive; FMDV antiviral: inconclusive; HCMV inh: inactive

Results for COc1cccc(-c2cc(C(=O)NCC3CCCO3)c3cc(Br)cc(C)c3n2)c1 (stereo unspecified) ?
HCV inhibitor: inconclusive; FMDV antiviral: inactive; HCMV inh: -60.3

What do the screens show for `Cc1cc2nc(CSc3ccccc3)cc(=O)n2[nH]1`?
Vaccinia mCherry: inactive; HCV inhibitor: inactive; VACV Venus inh: inactive; FMDV antiviral: inactive; HCMV inh: -95.7

How did Cc1ccc2cc(F)c(F)c(F)c2n1 do in these assays?
Vaccinia mCherry: inactive; VACV Venus inh: inactive; FMDV antiviral: inactive; HCMV inh: inactive

How did CCOC(=O)c1ccccc1NC(=O)CN1C(=O)CC(c2ccco2)Sc2ccccc21 (stereo unspecified) do in these assays?
Vaccinia mCherry: inactive; VACV Venus inh: inactive; FMDV antiviral: inactive; HCMV inh: inactive

Results for O=S(=O)(c1ccc(Cl)cc1)N1CCC(c2ccncc2)CC1 ?
Vaccinia mCherry: inactive; VACV Venus inh: inactive; FMDV antiviral: inconclusive; HCMV inh: inactive

Results for CN1/C(=C\C(=O)c2cccc(S(=O)(=O)N3CCCCC3)c2)C(C)(C)c2ccccc21 ?
HCV inhibitor: inactive; FMDV antiviral: inactive; HCMV inh: inactive

What do the screens show for `Cc1ccc2nc(-c3ccc(NC(=O)Cc4cccs4)cc3)[nH]c2c1`?
Vaccinia mCherry: inconclusive; HCV inhibitor: 11µM; VACV Venus inh: 13µM; HCMV inh: inactive

What do the screens show for `Cc1ccc(-c2cc(C(=O)Nc3ccc(SC(F)F)cc3)no2)cc1F`?
Vaccinia mCherry: inactive; VACV Venus inh: inactive; FMDV antiviral: inactive; HCMV inh: inactive

How did CCn1nc([N+](=O)[O-])c(C(C#N)c2nc3ccccc3n2C)c(Cl)c1=O (stereo unspecified) do in these assays?
Vaccinia mCherry: inactive; HCV inhibitor: inactive; VACV Venus inh: inactive; FMDV antiviral: inactive; HCMV inh: inactive

What do the screens show for `O=C(NCC1COc2ccccc2O1)c1ccc(Cl)c(S(=O)(=O)N2CCCC2)c1` (stereo unspecified)?
HCV inhibitor: inconclusive; FMDV antiviral: inactive; HCMV inh: -69

Results for C=CCc1ccccc1OCCSc1nc(-c2ccccc2F)nc2cc(=O)[nH]n12 ?
Vaccinia mCherry: inactive; VACV Venus inh: inactive; FMDV antiviral: inactive; HCMV inh: inactive

Results for CCN(CC)S(=O)(=O)c1cccc(NC(=O)c2ccc(-n3nc(C)cc3C)cc2)c1 ?
Vaccinia mCherry: inconclusive; HCV inhibitor: 2.5µM; VACV Venus inh: inconclusive; FMDV antiviral: 20µM; HCMV inh: -83

What do the screens show for `COc1ccc(OC)c(-c2cc(Cl)c3c(c2)CC(CNC(=O)c2cccnc2SC)O3)c1` (stereo unspecified)?
Vaccinia mCherry: inactive; VACV Venus inh: inactive; FMDV antiviral: inactive

What do the screens show for `CC(=O)c1ccc(N2C(=O)Nc3ccccc3S2(=O)=O)cc1`?
Vaccinia mCherry: inactive; VACV Venus inh: inactive; FMDV antiviral: inactive; HCMV inh: inactive

How did O=C(Nc1ccc(N2CCN(Cc3ccccc3Cl)CC2)cc1)c1cccnc1 do in these assays?
Vaccinia mCherry: inactive; HCV inhibitor: inactive; VACV Venus inh: inactive; FMDV antiviral: inconclusive; HCMV inh: -64

Results for O=C(Nc1ccc(NC(=O)c2ccco2)cc1)c1ccco1 ?
Vaccinia mCherry: inactive; HCV inhibitor: inactive; VACV Venus inh: inactive; FMDV antiviral: inactive; HCMV inh: inactive

What do the screens show for `Cc1cc(C)c(NC(=O)C2CC(=O)N(C3CCCC3)C2)c(C)c1` (stereo unspecified)?
HCV inhibitor: inactive; FMDV antiviral: inactive; HCMV inh: -72

How did Cc1ccccc1-c1nc(CN(C)C(C)c2ccon2)c(C)o1 (stereo unspecified) do in these assays?
Vaccinia mCherry: inactive; HCV inhibitor: inactive; VACV Venus inh: inactive; FMDV antiviral: inactive; HCMV inh: inactive

Results for CC(c1ccccc1)N(CCC(c1ccccc1)C1CCOC(C)(C)C1)C(=O)c1ccco1 (stereo unspecified) ?
Vaccinia mCherry: inactive; HCV inhibitor: inactive; VACV Venus inh: inactive; FMDV antiviral: inconclusive; HCMV inh: -101

Results for COc1ccc(NC(=O)CSc2nc(-c3cccs3)cc(C(F)(F)F)n2)cc1OC ?
Vaccinia mCherry: inconclusive; VACV Venus inh: inconclusive; FMDV antiviral: inconclusive; HCMV inh: -69

How did Cc1ccc(NC(=O)/C=C/c2ccco2)cc1S(=O)(=O)N1CCCCCC1 do in these assays?
HCV inhibitor: 2.8µM; FMDV antiviral: inactive; HCMV inh: -89

How did CC(NC(=O)c1ccc(N(C)C)cc1)C(c1cccs1)N1CCN(C)CC1 (stereo unspecified) do in these assays?
Vaccinia mCherry: inactive; HCV inhibitor: 10µM; VACV Venus inh: inactive; HCMV inh: inactive

What do the screens show for `CC(C)C[C@@H](CO)NS(=O)(=O)c1c(F)cccc1F`?
Vaccinia mCherry: inactive; HCV inhibitor: 3.5µM; VACV Venus inh: inactive; FMDV antiviral: inactive; HCMV inh: inactive

What do the screens show for `CNC(=O)[C@@H]1C[C@H](Sc2nc3ccccc3[nH]2)CN1Cc1ccccc1C(F)(F)F`?
Vaccinia mCherry: inactive; VACV Venus inh: inactive; FMDV antiviral: inactive

How did CCOC(=O)c1c2c3c(c(Cl)ccc3[nH]c1=O)C(=O)c1ccccc1-2 do in these assays?
Vaccinia mCherry: inactive; HCV inhibitor: inactive; VACV Venus inh: inactive; FMDV antiviral: inactive; HCMV inh: -97

Results for CCOc1ccc(-n2c(=O)c3c(C)c(C)sc3n(CC(=O)C(C)(C)C)c2=O)cc1 ?
Vaccinia mCherry: inactive; VACV Venus inh: inactive; FMDV antiviral: inactive; HCMV inh: inactive

How did Cc1csc(NC(=O)CSc2nnc(-c3ccco3)n2C)n1 do in these assays?
HCV inhibitor: inactive; FMDV antiviral: inactive; HCMV inh: inactive

Results for CCOc1cc(C(c2c(C)[nH]n(-c3ccccc3)c2=O)c2c(C)[nH]n(-c3ccccc3)c2=O)ccc1O ?
Vaccinia mCherry: inactive; VACV Venus inh: inactive; FMDV antiviral: inconclusive; HCMV inh: -105
